# Experimental data reported in article PMC7862700, “An all-to-all approach to the identification of sequence-specific readers for epigenetic DNA modifications on cytosine”.
# What was measured:
# Test in all cases: DAPPL (digital affinity profiling via proximity ligation, sequencing); 10 mM Tris-HCl pH 7.5, 50 mM NaCl, 1 mM DTT, 4% glycerol, room temperature, 30 min; GST-TFs on glutathione beads, 16-mer random dsDNA library, 0.1% formaldehyde crosslink after washing; high values mean tight binding
# Conditions in all cases: protein: recombinant; tags: N-terminal GST; dsDNA, one strand shown
# [1] = target: T1, FLI1 (Homo sapiens, UniProt Q01543 1-452)
# T1 sequence: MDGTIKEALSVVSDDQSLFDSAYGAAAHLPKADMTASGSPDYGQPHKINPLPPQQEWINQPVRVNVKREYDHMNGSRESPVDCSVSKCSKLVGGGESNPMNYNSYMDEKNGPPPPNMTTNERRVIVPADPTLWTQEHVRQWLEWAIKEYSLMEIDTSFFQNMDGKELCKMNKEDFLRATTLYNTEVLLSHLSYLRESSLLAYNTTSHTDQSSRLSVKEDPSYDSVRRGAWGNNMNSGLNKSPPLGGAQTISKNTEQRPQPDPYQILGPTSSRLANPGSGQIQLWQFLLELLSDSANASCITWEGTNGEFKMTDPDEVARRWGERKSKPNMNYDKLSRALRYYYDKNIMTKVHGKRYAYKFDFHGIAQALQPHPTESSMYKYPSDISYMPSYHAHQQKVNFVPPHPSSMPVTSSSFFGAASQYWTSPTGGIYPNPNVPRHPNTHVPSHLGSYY
# In short: (§1)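 Yeast served to express human transcription factors as GST fusions, which were then captured on glutathione beads and labelled with DNA barcodes. Pooled with a tag-only sample, they were incubated with 200 nmole of a 16-mer random double-stranded DNA library for 30 min at room temperature in Tris/NaCl/DTT/glycerol buffer, washed, crosslinked with 0.1% formaldehyde, ligated by proximity, amplified by PCR and sequenced. Dividing each hexamer's read frequency for a factor by its frequency for the tag-only sample gives the binding signal.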
# [2] = target: T2, ELK1 (Homo sapiens, UniProt P19419 1-428)
# T2 sequence: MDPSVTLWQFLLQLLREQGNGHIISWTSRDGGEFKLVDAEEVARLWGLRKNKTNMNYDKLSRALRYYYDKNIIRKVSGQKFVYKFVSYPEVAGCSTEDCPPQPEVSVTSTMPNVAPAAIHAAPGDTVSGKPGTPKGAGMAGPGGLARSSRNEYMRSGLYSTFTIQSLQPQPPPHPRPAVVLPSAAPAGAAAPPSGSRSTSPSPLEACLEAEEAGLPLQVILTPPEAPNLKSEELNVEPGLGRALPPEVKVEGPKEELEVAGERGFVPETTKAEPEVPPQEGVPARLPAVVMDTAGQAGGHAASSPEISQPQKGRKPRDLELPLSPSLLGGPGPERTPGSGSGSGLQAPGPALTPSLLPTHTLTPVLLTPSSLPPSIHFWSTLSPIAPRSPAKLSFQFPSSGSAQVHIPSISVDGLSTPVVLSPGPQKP
# In short: as §1
# [3] = target: T3, GABPA (Homo sapiens, UniProt Q06546 1-454)
# T3 sequence: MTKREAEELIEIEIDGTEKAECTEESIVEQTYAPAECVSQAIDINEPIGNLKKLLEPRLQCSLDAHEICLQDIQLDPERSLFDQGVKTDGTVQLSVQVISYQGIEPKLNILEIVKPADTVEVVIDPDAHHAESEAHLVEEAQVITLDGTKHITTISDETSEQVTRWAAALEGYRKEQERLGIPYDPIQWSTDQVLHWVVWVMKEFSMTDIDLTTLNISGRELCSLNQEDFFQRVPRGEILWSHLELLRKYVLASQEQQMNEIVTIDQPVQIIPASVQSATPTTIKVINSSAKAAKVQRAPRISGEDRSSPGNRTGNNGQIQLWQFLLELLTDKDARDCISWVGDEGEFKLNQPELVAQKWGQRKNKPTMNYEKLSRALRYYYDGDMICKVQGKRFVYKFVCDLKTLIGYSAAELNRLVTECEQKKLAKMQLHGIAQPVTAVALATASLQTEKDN
# In short: as §1
# [4] = target: T4, ERG (Homo sapiens, UniProt P11308 1-479)
# T4 sequence: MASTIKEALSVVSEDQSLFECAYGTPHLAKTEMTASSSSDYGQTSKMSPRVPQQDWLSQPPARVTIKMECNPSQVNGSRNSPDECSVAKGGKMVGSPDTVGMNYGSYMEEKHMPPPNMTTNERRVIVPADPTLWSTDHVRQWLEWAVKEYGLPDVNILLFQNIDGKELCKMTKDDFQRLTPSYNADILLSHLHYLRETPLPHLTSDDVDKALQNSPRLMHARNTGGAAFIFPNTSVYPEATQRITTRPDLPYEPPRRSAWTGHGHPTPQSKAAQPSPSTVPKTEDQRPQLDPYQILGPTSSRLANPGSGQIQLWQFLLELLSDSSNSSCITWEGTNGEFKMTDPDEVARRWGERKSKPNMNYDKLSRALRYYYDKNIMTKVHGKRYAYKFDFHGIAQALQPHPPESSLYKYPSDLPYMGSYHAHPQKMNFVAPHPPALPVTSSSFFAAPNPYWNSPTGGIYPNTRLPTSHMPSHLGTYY
# In short: as §1
# [5] = target: ELF1 (Homo sapiens, UniProt P32519 1-619)
# ELF1, sequence (P32519 whole entry): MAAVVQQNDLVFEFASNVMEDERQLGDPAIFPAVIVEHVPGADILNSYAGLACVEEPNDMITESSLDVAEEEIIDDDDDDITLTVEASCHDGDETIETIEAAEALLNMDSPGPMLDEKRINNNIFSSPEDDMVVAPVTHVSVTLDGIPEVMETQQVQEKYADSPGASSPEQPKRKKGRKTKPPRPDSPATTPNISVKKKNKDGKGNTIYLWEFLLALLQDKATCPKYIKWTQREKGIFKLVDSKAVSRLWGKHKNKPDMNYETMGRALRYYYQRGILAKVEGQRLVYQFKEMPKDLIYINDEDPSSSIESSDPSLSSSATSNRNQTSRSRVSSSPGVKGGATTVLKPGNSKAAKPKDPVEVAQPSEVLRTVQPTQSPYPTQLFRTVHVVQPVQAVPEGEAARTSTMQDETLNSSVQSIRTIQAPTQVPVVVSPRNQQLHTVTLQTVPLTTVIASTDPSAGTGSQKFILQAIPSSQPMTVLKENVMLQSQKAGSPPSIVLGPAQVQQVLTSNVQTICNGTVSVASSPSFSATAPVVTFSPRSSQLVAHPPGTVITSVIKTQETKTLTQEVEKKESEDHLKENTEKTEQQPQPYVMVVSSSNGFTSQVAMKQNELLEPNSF
# In short: as §1
# [6] = target: T5, EHF (Homo sapiens, UniProt Q9NZC4 1-300)
# T5 sequence: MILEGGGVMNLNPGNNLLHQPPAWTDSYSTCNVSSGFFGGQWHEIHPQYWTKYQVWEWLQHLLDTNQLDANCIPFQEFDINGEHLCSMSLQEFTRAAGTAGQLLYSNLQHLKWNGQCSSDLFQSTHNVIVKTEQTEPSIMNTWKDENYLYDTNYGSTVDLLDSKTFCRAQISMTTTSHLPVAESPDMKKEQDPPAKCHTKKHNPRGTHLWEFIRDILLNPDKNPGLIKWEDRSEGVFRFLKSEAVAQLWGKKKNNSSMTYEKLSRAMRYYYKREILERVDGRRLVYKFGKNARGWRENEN
# In short: as §1
# [7] = target: SPIB (Homo sapiens, UniProt Q01892 1-262)
# SPIB, sequence (Q01892 whole entry): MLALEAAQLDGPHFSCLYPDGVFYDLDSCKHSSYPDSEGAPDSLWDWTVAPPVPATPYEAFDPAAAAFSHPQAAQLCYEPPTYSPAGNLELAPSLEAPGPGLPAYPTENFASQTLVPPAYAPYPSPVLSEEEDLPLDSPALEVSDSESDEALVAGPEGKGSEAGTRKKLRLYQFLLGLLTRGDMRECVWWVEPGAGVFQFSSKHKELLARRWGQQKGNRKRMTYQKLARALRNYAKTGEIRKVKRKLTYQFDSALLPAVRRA
# In short: as §1
# [8] = target: ELF4 (Homo sapiens, UniProt Q99607 1-663)
# ELF4, sequence (Q99607 whole entry): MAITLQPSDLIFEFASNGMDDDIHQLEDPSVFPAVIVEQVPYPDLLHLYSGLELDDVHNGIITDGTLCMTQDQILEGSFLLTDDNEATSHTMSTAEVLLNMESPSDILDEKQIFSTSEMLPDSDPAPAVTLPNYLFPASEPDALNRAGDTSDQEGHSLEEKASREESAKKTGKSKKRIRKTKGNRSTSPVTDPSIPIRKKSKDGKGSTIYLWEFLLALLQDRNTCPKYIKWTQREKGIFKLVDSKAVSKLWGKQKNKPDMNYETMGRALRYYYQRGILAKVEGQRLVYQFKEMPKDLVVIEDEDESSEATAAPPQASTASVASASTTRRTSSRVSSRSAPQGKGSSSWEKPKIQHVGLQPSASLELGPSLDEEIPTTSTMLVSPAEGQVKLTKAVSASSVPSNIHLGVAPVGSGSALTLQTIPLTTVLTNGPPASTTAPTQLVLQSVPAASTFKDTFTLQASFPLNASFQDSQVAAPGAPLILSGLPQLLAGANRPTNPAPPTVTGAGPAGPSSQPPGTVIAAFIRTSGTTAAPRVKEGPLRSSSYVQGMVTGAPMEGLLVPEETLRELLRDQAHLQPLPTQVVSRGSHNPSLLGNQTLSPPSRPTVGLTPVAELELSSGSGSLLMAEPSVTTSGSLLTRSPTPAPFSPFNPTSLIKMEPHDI
# In short: as §1
# [9] = target: T6, ELK4 (Homo sapiens, UniProt P28324-2 1-405)
# T6 sequence: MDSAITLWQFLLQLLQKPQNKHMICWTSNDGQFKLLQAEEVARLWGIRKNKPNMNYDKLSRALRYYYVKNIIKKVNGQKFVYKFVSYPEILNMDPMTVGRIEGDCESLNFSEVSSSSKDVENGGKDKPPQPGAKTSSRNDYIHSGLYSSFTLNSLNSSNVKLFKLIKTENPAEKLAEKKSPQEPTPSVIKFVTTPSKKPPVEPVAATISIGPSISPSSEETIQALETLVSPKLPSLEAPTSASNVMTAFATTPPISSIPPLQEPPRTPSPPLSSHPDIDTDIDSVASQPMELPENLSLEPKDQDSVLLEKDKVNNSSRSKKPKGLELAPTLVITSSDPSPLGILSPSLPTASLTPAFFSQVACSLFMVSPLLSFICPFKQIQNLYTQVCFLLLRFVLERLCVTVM
# In short: as §1
# [10] = target: T7, ETV2 (Homo sapiens, UniProt O00321 1-342)
# T7 sequence: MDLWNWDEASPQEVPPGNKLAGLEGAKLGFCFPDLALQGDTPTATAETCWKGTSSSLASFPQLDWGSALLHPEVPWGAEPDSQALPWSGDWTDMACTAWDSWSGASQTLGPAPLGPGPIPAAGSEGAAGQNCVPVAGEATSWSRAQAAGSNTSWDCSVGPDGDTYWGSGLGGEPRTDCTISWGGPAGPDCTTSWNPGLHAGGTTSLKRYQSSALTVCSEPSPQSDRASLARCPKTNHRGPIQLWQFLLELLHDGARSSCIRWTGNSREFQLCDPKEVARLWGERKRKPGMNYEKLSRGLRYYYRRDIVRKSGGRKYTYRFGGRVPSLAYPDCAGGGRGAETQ
# In short: as §1
# [11] = target: ETV1 (Homo sapiens, UniProt P50549 1-477)
# ETV1, sequence (P50549 whole entry): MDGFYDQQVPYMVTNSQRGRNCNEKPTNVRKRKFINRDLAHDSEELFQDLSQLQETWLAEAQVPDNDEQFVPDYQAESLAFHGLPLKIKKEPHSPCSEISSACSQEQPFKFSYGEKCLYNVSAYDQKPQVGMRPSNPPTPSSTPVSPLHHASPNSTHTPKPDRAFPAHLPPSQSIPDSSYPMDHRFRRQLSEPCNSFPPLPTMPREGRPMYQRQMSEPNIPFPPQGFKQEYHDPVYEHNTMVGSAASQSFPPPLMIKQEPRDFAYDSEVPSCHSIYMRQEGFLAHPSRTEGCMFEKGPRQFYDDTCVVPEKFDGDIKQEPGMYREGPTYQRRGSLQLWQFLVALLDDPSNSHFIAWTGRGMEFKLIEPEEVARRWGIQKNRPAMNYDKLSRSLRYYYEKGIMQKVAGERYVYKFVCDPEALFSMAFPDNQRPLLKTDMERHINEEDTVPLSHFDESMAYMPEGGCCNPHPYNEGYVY
# In short: as §1
# [12] = target: T8, ERF (Homo sapiens, UniProt P50548 1-548)
# T8 sequence: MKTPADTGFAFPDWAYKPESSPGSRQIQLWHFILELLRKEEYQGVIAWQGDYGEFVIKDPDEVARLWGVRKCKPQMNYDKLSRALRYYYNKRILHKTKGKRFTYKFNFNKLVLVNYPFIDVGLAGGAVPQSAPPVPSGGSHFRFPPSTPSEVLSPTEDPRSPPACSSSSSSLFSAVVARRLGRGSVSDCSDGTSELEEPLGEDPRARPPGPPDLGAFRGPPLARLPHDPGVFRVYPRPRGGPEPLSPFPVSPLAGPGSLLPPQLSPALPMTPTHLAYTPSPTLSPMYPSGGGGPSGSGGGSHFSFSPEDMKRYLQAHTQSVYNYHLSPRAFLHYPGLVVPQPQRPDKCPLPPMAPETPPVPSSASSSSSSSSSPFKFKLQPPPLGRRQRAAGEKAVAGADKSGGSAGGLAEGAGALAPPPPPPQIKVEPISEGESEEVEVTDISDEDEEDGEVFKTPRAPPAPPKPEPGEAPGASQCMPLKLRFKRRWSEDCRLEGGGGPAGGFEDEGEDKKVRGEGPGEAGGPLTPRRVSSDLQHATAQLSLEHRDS
# In short: as §1
# [13] = target: T9, ETV3L (Homo sapiens, UniProt Q6ZN32 1-361)
# T9 sequence: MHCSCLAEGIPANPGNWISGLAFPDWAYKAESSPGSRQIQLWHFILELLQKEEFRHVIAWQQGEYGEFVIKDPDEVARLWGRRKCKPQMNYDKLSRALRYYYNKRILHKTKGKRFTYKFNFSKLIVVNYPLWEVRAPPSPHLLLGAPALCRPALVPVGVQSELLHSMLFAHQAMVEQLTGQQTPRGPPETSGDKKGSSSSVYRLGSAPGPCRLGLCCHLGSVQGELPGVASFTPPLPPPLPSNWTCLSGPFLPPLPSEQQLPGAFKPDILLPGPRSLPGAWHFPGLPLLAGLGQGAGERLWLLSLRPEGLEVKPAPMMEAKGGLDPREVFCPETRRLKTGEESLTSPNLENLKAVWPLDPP
# In short: as §1
# [14] = target: T10, ETS2 (Homo sapiens, UniProt P15036 1-469)
# T10 sequence: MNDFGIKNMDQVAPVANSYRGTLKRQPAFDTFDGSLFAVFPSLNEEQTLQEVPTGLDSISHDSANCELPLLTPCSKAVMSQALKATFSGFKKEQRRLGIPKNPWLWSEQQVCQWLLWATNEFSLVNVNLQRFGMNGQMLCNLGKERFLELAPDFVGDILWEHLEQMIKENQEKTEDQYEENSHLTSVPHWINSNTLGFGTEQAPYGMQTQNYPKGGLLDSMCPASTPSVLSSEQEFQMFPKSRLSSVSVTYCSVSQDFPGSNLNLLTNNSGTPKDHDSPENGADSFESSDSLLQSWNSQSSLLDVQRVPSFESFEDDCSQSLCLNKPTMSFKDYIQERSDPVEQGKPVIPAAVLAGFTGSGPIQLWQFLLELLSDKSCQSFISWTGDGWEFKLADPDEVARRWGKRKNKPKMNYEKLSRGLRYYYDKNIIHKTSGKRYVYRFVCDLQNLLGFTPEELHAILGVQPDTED
# In short: as §1
# [15] = target: T11, ETV7 (Homo sapiens, UniProt Q9Y603 1-341)
# T11 sequence: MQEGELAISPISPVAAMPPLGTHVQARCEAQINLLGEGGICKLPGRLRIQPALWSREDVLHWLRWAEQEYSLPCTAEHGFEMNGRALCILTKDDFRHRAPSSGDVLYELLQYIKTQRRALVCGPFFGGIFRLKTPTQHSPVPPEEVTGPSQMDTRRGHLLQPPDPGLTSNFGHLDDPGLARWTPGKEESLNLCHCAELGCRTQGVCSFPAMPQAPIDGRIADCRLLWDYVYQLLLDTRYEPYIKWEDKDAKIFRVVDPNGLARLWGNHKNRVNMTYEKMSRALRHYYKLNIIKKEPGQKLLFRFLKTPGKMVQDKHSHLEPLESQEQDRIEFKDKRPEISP
# In short: as §1
# [16] = target: T12, ETV3 (Homo sapiens, UniProt P41162-2 1-143)
# T12 sequence: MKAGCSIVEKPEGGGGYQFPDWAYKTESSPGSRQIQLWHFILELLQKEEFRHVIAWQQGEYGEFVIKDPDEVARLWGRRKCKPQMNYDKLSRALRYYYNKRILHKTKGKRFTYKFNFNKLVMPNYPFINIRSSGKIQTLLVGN
# In short: as §1
# [17] = target: ETV6 (Homo sapiens, UniProt P41212 1-452)
# ETV6, sequence (P41212 whole entry): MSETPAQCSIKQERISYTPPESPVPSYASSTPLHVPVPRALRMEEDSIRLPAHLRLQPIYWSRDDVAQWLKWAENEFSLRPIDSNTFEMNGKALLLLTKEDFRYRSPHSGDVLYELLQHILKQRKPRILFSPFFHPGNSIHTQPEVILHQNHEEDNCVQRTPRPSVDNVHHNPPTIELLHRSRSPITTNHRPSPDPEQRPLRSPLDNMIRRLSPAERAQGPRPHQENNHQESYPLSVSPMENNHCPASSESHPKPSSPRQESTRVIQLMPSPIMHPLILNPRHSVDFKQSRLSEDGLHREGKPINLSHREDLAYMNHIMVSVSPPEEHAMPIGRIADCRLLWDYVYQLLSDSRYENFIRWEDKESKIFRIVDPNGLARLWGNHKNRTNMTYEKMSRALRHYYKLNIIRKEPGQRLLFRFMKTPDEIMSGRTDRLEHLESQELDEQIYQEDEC
# In short: as §1
sequence,measurement,setting,value
TCAGCT,binding signal,[1],"1.09 fold enrichment (6-mer frequency, TF over GST control)"
same,binding signal,[2],"1 fold enrichment (6-mer frequency, TF over GST control)"
same,binding signal,[3],"1.04 fold enrichment (6-mer frequency, TF over GST control)"
same,binding signal,[4],"1.06 fold enrichment (6-mer frequency, TF over GST control)"
same,binding signal,[5],"1.12 fold enrichment (6-mer frequency, TF over GST control)"
same,binding signal,[6],"1.11 fold enrichment (6-mer frequency, TF over GST control)"
same,binding signal,[7],"1.09 fold enrichment (6-mer frequency, TF over GST control)"
same,binding signal,[8],"1.03 fold enrichment (6-mer frequency, TF over GST control)"
same,binding signal,[9],"1.14 fold enrichment (6-mer frequency, TF over GST control)"
same,binding signal,[10],"1.11 fold enrichment (6-mer frequency, TF over GST control)"
same,binding signal,[11],"1.14 fold enrichment (6-mer frequency, TF over GST control)"
same,binding signal,[12],"1.09 fold enrichment (6-mer frequency, TF over GST control)"
same,binding signal,[13],"1.09 fold enrichment (6-mer frequency, TF over GST control)"
same,binding signal,[14],"1.14 fold enrichment (6-mer frequency, TF over GST control)"
same,binding signal,[15],"1.01 fold enrichment (6-mer frequency, TF over GST control)"
same,binding signal,[16],"1.05 fold enrichment (6-mer frequency, TF over GST control)"
same,binding signal,[17],"1.04 fold enrichment (6-mer frequency, TF over GST control)"
